In PubChem BioAssay (NCI) one finds growth data, which are given here for 14 molecules.

The panel holds about 83,000 compounds, 20% with a hit somewhere; the sample as a whole holds those more often.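 Each cell line was grown in a 96-well plate and treated with one concentration of compound for 48 hours. Values below 10 were considered active.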 A number with no mark means an inactive call. The source made the active and inactive calls.

Test systems include SR leukemia; RPMI-8226 leukemia; OVCAR-8 ovarian; OVCAR-5 ovarian; OVCAR-4 ovarian; SK-OV-3 ovarian; IGROV1 ovarian; OVCAR-3 ovarian; HS 578T breast; NCI/ADR-RES ovarian.
What all share (assay): NCI-60 one-dose screen, 48 h (100 = growth as untreated, 0 = no growth, -100 = all killed)
Conditions in all cases: 10 µM

For the molecule `COc1ccc(S(=O)(=O)Nc2cc(/C=C\c3cc(OC)c(OC)c(OC)c3)ccc2OC)cc1`, the growth with SR leukemia was 10.2%; with RPMI-8226 leukemia it was 7.64% (active); in the assay on OVCAR-8 ovarian it was 9.01% (active); in the assay on OVCAR-5 ovarian it was 30.7%; in the assay on OVCAR-4 ovarian, 34.4%; in the assay on SK-OV-3 ovarian, 11.8%. The growth with IGROV1 ovarian is 13.6%; in the assay on OVCAR-3 ovarian it was -19.8% (active); in the assay on HS 578T breast it was 10.6%; in the assay with NCI/ADR-RES ovarian, 11%.
As for `COc1cccc(-c2nnc(COc3ccc(-c4nc5ccccc5[nH]4)cc3OC)o2)c1`, the growth in the assay with SR leukemia is 7.26% (active); in the assay on RPMI-8226 leukemia, 51%; in the assay with OVCAR-8 ovarian, 67.3%; in the assay on OVCAR-5 ovarian, 119%; in the assay with OVCAR-4 ovarian, 103%; in the assay on SK-OV-3 ovarian, 107%. Further, the growth with IGROV1 ovarian is 101%; with OVCAR-3 ovarian, 102%; in the assay with HS 578T breast, 102%; in the assay with NCI/ADR-RES ovarian it was 89%.
`CCCCCCCCCCCCCC[n+]1ccccc1`: the growth in the assay with SR leukemia is -22.6% (active); in the assay on RPMI-8226 leukemia it was -57% (active); in the assay with OVCAR-8 ovarian, -68.7% (active); with OVCAR-5 ovarian it was 5.24% (active); with OVCAR-4 ovarian it was -6.58% (active); with SK-OV-3 ovarian, -0.0653% (active). The growth was -60.4% (active) with IGROV1 ovarian, -51.2% (active) with OVCAR-3 ovarian, -12.6% (active) in the assay with HS 578T breast and 73.3% with NCI/ADR-RES ovarian.
Take `Cc1ccc(C(=O)O)c(N)c1C`: the growth is 98.4% with SR leukemia; 98.7% in the assay on RPMI-8226 leukemia; 100% in the assay with OVCAR-8 ovarian; 106% with OVCAR-5 ovarian; 99.3% in the assay on OVCAR-4 ovarian; 93.5% with SK-OV-3 ovarian. Besides, the growth in the assay on IGROV1 ovarian is 91%; in the assay on OVCAR-3 ovarian, 104%; with HS 578T breast, 106%; with NCI/ADR-RES ovarian, 106%.
`O=CNc1c(Cl)cc2c(c1Cl)Cc1cc([N+](=O)[O-])ccc1-2`: the growth in the assay with SR leukemia was 57%; with RPMI-8226 leukemia, 13.9%; with OVCAR-8 ovarian, 58.8%; in the assay on OVCAR-5 ovarian, 82.3%; in the assay with OVCAR-4 ovarian, 50.8%; in the assay with SK-OV-3 ovarian, 68%. The growth is 38.6% in the assay on IGROV1 ovarian, 41% with OVCAR-3 ovarian, 75.3% with HS 578T breast and 57.4% with NCI/ADR-RES ovarian.
Take `COCCOC(=O)NC(=O)Nc1ccc(/C(=N/O)c2ccc(Cl)cc2)cc1`: the growth with SR leukemia is 8.7% (active); in the assay on RPMI-8226 leukemia it was 22.3%; in the assay on OVCAR-8 ovarian, 4.12% (active); in the assay on OVCAR-5 ovarian it was 47.1%; in the assay with OVCAR-4 ovarian it was 43.7%; in the assay on SK-OV-3 ovarian, 4.2% (active). Further, the growth with IGROV1 ovarian was 30.9%; with OVCAR-3 ovarian, 0.755% (active); with HS 578T breast, 34.4%; with NCI/ADR-RES ovarian it was -3.69% (active).
As to `CNC(=O)c1cc(Oc2ccc(NC(=O)Nc3ccc(Cl)c(OC4CCCCC4)c3)c(F)c2)ccn1`, the growth in the assay on SR leukemia was 42.2%; with RPMI-8226 leukemia, 19.9%; in the assay with OVCAR-8 ovarian, 40.7%; in the assay on OVCAR-5 ovarian, 88.8%; in the assay on OVCAR-4 ovarian, 28.6%; in the assay on SK-OV-3 ovarian it was 72.8%. Also, the growth in the assay on IGROV1 ovarian is 62.9%; in the assay with OVCAR-3 ovarian, 33.8%; with HS 578T breast, 66%; in the assay on NCI/ADR-RES ovarian, 47.6%.
`C[C@@H]1N=C(c2ccc(Br)cc2)Nc2nc3ccccn3c2C1=O`: the growth in the assay on SR leukemia was 30%; in the assay with RPMI-8226 leukemia, 94%; in the assay with OVCAR-8 ovarian, 72.5%; in the assay with OVCAR-5 ovarian, 82.4%; with OVCAR-4 ovarian, 77.5%; in the assay on SK-OV-3 ovarian, 72%. The growth was 43.1% in the assay with IGROV1 ovarian, 17.3% with OVCAR-3 ovarian, 71.3% with HS 578T breast and 39.4% in the assay with NCI/ADR-RES ovarian.
Consider `Nc1ccc(C2=CC(c3ccc(Cl)cc3)N3C=CSC3=N2)cc1` (stereo not given), for which the growth in the assay with SR leukemia was -11.5% (active); in the assay with RPMI-8226 leukemia, -21.3% (active); with OVCAR-8 ovarian, -1.84% (active); in the assay on OVCAR-5 ovarian, -66.1% (active); in the assay on OVCAR-4 ovarian it was 0.424% (active); in the assay on SK-OV-3 ovarian, -51% (active). The growth was -88.8% (active) with IGROV1 ovarian, -63.1% (active) with OVCAR-3 ovarian, 16.8% in the assay on HS 578T breast and 31.6% in the assay on NCI/ADR-RES ovarian.
Turning to `O=C1/C(=C/c2ccc(O)cc2)Oc2ccc(Cl)cc21`, the growth in the assay with SR leukemia was 109%; with RPMI-8226 leukemia, 119%; in the assay with OVCAR-8 ovarian it was 79.4%; with OVCAR-5 ovarian, 106%; in the assay with OVCAR-4 ovarian, 120%; in the assay on SK-OV-3 ovarian, 111%. In addition, the growth with IGROV1 ovarian is -27.4% (active); with OVCAR-3 ovarian, 92.9%; in the assay with HS 578T breast, 87.1%; in the assay with NCI/ADR-RES ovarian it was 87.3%.
`N=C(N)c1ccc(-c2ccc(-c3cccs3)s2)nc1`: the growth was -9.12% (active) with SR leukemia; -24.2% (active) in the assay on RPMI-8226 leukemia; 55.7% in the assay on OVCAR-8 ovarian; 62.5% in the assay on OVCAR-5 ovarian; 34.7% in the assay with OVCAR-4 ovarian; 63.4% in the assay on SK-OV-3 ovarian. Moreover, the growth in the assay with IGROV1 ovarian is 70.4%; in the assay with OVCAR-3 ovarian it was 38.6%; with HS 578T breast, 80.1%; in the assay on NCI/ADR-RES ovarian it was 84.8%.
Turning to `COc1ccc(Nc2ccnc(N3CCN(c4ccnc5cc(Cl)ccc45)CC3)n2)cc1`, the growth in the assay with SR leukemia is 1.29% (active); in the assay on RPMI-8226 leukemia, -23.1% (active); in the assay on OVCAR-8 ovarian, 0.239% (active); in the assay with OVCAR-5 ovarian it was 9.98% (active); in the assay on OVCAR-4 ovarian, 10.7%; in the assay on SK-OV-3 ovarian, 12.7%. For the same molecule, the growth in the assay with IGROV1 ovarian is -0.0353% (active); in the assay on OVCAR-3 ovarian it was 15.8%; in the assay on HS 578T breast, 10.4%; with NCI/ADR-RES ovarian, -2.96% (active).
For the molecule `CCCC(C)c1ccc(OCCCCCCN2CCNCC2)cc1` (stereo not given), the growth was -24.7% (active) with SR leukemia; -9.35% (active) with RPMI-8226 leukemia; 36.8% with OVCAR-8 ovarian; 80.8% with OVCAR-5 ovarian; 62.2% in the assay with OVCAR-4 ovarian; 87% in the assay with SK-OV-3 ovarian. The growth with IGROV1 ovarian was 64.7%; in the assay with OVCAR-3 ovarian, 62.6%; in the assay with HS 578T breast, 68.1%; in the assay with NCI/ADR-RES ovarian it was 54.3%.
Consider `CCOC(=O)c1cc2c(n1Cc1cc(OC)cc(OC)c1)-c1oncc1CC2`, for which the growth in the assay on SR leukemia is 18%; in the assay on RPMI-8226 leukemia it was 39.5%; in the assay on OVCAR-8 ovarian, 26.8%; in the assay on OVCAR-5 ovarian, 49%; with OVCAR-4 ovarian it was 48.9%; in the assay on SK-OV-3 ovarian, 5.06% (active). Besides, the growth in the assay on IGROV1 ovarian was 14.3%; in the assay with OVCAR-3 ovarian, -51.2% (active); in the assay on HS 578T breast, -1.17% (active); with NCI/ADR-RES ovarian, 0.862% (active).
